Reference: PubChem BioAssay (Tox21)
Values joined by “and” are separate entries in the source; they are usually repeats but may differ in a detail not shown here. Equal values may be shown once. Inconclusive results are not listed. Entries that show only a call come without a potency. Some compounds were tested as several samples or in several runs, with calls that do not always agree. Active and inactive are the calls of the source. Unless noted, the call rests on the fitted dose curve; in most records, active means well fitted curve in the direction sought with a large enough effect in the repeat runs; inconclusive means weak or mixed curves; inactive means no such curve, though single readings can be large; an effect the other way counts as inactive or inconclusive.

Columns and labels:
[1] = qHTS assay to identify small molecule antagonists of the estrogen related receptor (ERR) signaling pathway from Tox21 library - cell viability counter screen (AID 1224834); further: nearly all actives have a fitted effect of over 30% in size; further: potency means the concentration at half of the fitted maximal effect
Method in brief: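 ERR reporter cells were plated 6 h before compound addition, then exposed to test compounds in DMSO for 17.5 h at 37 C. Viability was read as CellTiter-Fluor fluorescence after a 30-minute incubation at 37 C.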

[2] = target: Luciferin 4-monooxygenase (Photinus pyralis) (UniProt P08659); assay: qHTS assay to identify small molecule inhibitors of firefly luciferase (AID 1224835); further: nearly all actives have a fitted effect of over 25% in size; further: potency means the concentration at half of the fitted maximal effect
Method in brief: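 Biochemical qHTS: compounds run as interplate titrations against purified firefly enzyme, with D-luciferin and ATP each at its KM concentration. Light output recorded by CCD imaging.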

[3] = qHTS assay to identify small molecule agonists of the constitutive androstane receptor (CAR) signaling pathway - cell viability counter screen (AID 1224836); further: series mostly up to about 92 µM; nearly all actives have a fitted effect of over 45% in size
Method in brief: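 Multiplexed viability check: HepG2-CYP2B6-hCAR cells, 15-point compound dosing, 0.75 uM PK11195 final, 23 h at 37 C, CellTiter-Fluor fluorescence.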

[4] = qHTS assay to identify small molecule antagonists of the constitutive androstane receptor (CAR) signaling pathway - cell viability counter screen (AID 1224837); further: series mostly up to about 92 µM; nearly all actives have a fitted effect of over 45% in size
Method in brief: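 HepG2 cells stably expressing hCAR and a CYP2B6-2.2kb reporter were plated and pre-incubated 4 hr at 37 C/5% CO2, then given compounds at 15 concentrations plus 50 nM CITCO (final). After 23 hr, viability was read by CellTiter-Fluor fluorescence.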

[5] = target: Nuclear receptor subfamily 1 group I member 3 (Homo sapiens) (UniProt Q14994); assay: qHTS assay to identify small molecule antagonists of the constitutive androstane receptor (CAR) signaling pathway (AID 1224838); further: nearly all actives have a fitted effect of over 40% in size; further: potency means the concentration at half of the fitted maximal effect
Method in brief: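 HepG2 cells stably co-transfected with hCAR and a CYP2B6-2.2kb luciferase reporter were seeded 4 h before compound addition at 15 concentrations. Cells were stimulated with 50 nM CITCO (final) for 24 h at 37 C; luciferase luminescence was then read.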

[6] = target: Nuclear receptor subfamily 1 group I member 3 (Homo sapiens) (UniProt Q14994); assay: qHTS assay to identify small molecule agonists of the constitutive androstane receptor (CAR) signaling pathway (AID 1224839); further: nearly all actives have a fitted effect of over 15% in size; further: potency means the concentration at half of the fitted maximal effect
Method in brief: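 Using human hepatoma HepG2 cells engineered with hCAR and a CYP2B6-2.2kb reporter, 15-concentration compound series were incubated 24 h alongside PK11195 at 0.75 uM final, with luminescence quantified afterwards.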

[7] = qHTS assay to identify small molecule antagonists of the estrogen related receptor signaling pathway with the pleiotropic PPARgamma coactivator (PGC) from Tox21 10K library - cell viability counter screen (AID 1224840; active means well fitted cell-killing curve with a large enough effect in the repeat runs, not every such curve was filed as active; further: nearly all actives have a fitted effect of over 40% in size)
Method in brief: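 PGC/ERR cells were seeded at 2,000 cells/well and left 6 hours at 37 C/5% CO2 before pin-tool addition of compounds in DMSO. After 17.5 hours at 37 C, CellTiter-Fluor was added and fluorescence read 30 minutes later.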

[8] = qHTS assay to identify small molecule antagonists of the estrogen related receptor signaling pathway with the pleiotropic PPARgamma coactivator (PGC) from Tox21 10K library (AID 1224841; call rule not given here; further: series mostly up to about 92 µM; actives are mostly falling curves and most rising ones were filed inactive; nearly all actives have a fitted effect of over 50% in size)
Method in brief: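 PGC/ERR reporter cells were seeded at 2,000 cells/well and held 6 hours at 37 C/5% CO2 before pin-tool addition of compounds in DMSO. After 18 hours at 37 C, One-Glo was added and luminescence read after 30 minutes at room temperature.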

[9] = target: Thyrotropin receptor (Homo sapiens) (UniProt P16473); assay: qHTS assay to identify small molecule agonists of the thyroid stimulating hormone receptor (TSHR) signaling pathway (AID 1224843; calls by dose curve; further: nearly all actives have a fitted effect of over 45% in size)
Method in brief: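 Steps: seed 800 TSHR-HEK293 cells per well; add test compound and hold 30 min at ambient temperature; dispense cAMP-d2 then anti-cAMP cryptate; incubate 1 h at ambient; measure fluorescence intensity.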

[10] = qHTS assay to identify small molecule agonists of the estrogen related receptor signaling pathway with the pleiotropic PPARgamma coactivator (PGC) from Tox21 10K library (AID 1224842); further: nearly all actives have a fitted effect of over 15% in size
Method in brief: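 PGC/ERR reporter cell line, 2,000 cells per well, incubated 6 h at 37 C before 23 nL compound in DMSO was added. After 18 h at 37 C, One-Glo luminescence read following 30 min at room temperature.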

Chain of Luciferin 4-monooxygenase (Photinus pyralis) (P08659 whole entry, looked up): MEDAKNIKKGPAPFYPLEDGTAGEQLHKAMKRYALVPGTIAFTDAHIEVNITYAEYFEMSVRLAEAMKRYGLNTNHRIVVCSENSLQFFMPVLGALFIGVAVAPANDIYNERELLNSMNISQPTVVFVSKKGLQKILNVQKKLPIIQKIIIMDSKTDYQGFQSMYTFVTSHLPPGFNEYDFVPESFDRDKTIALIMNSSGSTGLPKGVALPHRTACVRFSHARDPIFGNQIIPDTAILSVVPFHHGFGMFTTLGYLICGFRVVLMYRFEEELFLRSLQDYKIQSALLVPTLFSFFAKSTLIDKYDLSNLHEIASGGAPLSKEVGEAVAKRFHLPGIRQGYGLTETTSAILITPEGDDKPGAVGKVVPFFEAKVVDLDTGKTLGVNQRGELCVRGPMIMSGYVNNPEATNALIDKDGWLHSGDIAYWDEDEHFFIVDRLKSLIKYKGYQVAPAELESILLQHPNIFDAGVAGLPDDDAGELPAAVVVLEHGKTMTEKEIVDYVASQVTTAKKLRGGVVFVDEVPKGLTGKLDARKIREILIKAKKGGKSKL
Chain of Thyrotropin receptor (Homo sapiens) (P16473 whole entry, looked up): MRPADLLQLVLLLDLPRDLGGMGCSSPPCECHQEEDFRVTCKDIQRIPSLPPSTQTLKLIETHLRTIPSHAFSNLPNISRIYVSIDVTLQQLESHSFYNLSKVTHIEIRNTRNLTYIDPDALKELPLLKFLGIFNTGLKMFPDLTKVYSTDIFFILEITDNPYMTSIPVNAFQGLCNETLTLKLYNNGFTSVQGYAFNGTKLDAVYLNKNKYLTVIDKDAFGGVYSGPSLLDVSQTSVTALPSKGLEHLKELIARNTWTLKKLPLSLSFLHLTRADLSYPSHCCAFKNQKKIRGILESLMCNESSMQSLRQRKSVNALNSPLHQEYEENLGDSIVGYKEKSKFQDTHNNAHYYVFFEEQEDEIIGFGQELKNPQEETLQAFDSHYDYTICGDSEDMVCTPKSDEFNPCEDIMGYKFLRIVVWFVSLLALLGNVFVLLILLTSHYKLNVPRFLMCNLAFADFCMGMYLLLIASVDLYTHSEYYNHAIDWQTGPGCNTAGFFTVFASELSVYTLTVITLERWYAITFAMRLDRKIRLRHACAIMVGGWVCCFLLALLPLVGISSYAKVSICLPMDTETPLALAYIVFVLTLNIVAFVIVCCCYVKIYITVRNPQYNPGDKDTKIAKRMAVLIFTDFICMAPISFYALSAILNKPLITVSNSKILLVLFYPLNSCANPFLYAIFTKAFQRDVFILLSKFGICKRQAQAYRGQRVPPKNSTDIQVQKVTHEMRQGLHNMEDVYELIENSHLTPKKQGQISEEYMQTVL
Chain of Nuclear receptor subfamily 1 group I member 3 (Homo sapiens) (Q14994 whole entry, looked up): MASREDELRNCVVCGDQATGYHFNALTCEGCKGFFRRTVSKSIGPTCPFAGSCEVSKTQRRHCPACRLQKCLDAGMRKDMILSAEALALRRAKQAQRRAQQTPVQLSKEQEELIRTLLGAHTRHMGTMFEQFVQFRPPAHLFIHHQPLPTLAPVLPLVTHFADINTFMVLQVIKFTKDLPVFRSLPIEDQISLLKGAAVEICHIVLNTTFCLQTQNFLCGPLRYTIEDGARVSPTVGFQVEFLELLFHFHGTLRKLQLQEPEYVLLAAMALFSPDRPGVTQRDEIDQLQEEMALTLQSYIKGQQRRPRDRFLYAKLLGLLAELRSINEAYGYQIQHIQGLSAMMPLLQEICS

SMILES | Potency [1] | Potency [2] | Potency [3] | Potency [4] | Potency [5] | Potency [6] | Potency [7] | Potency [8] | Potency [9] | Potency [10]
c1ccc2c(c1)[nH]c1ccccc12 | inactive | 39.2 µM (active) and inactive | inactive | inactive | inactive | 60.1 µM (active) | inactive | – | – | –
CC1=CC(C)(C)Nc2ccccc21 | inactive | inactive | inactive | inactive | inactive | inactive | inactive | inactive | – | –
CC(=O)[C@@]1(O)CC[C@H]2[C@@H]3C[C@H](C)C4=CC(=O)C=C[C@]4(C)[C@@]3(F)[C@@H](O)C[C@@]21C | inactive | inactive | inactive | inactive | inactive | inactive | inactive | inactive | – | –
[Na+] | inactive | inactive | inactive | inactive | inactive | inactive | inactive | – | – | –
CC1(C)OC(=O)NC1=O | inactive | inactive | inactive | inactive | inactive | inactive | inactive | inactive | inactive | –
C=CC(=O)OCCCC | inactive | inactive | inactive | inactive | inactive | inactive | inactive | inactive | inactive | inactive
CN(C)C | inactive | inactive | inactive | inactive | inactive | inactive | inactive | – | – | –
Nc1ccc(N)c(Cl)c1 | 61 µM (active) and 54.5 µM (active) | inactive | inactive | inactive | inactive | – | – | – | – | –
O=S1(=O)CCCO1 | inactive | inactive | inactive | inactive | inactive | inactive | inactive | – | inactive | –
C=C[Si](OCCOC)(OCCOC)OCCOC | inactive | inactive | inactive | inactive | inactive | inactive | inactive | – | inactive | –
CC(=O)[C@H]1CC[C@H]2[C@@H]3CC=C4C[C@@H](O)CC[C@]4(C)[C@H]3CC[C@]12C | inactive | inactive | inactive | inactive | inactive | inactive | inactive | inactive | inactive | –
C/C=C/C(=O)N(CC)c1ccccc1C | inactive | inactive | inactive | inactive | inactive | 27.3 µM (active) | inactive | inactive | inactive | –
Cc1ccc(C(C)(C)C)c(O)c1 | inactive | inactive | inactive | inactive | 59.1 µM (active) | inactive | inactive | inactive | – | –
C=CCCCCCCCCCC | inactive | inactive | inactive | inactive | inactive | inactive | inactive | – | – | –
Cc1ccc2c(c1)C(=O)OC2=O | inactive | inactive | inactive | inactive | inactive | inactive | inactive | – | – | –
Cc1cccc(Nc2ccccc2C(=O)O)c1C | inactive | 79.6 µM (active) | inactive | inactive | inactive | inactive | inactive | – | – | –
[O-]/[N+](=N\O)c1ccccc1 | inactive | 35.3 µM (active) and 22.4 µM (active) | inactive | inactive | inactive | – | inactive | – | inactive | –
CC[C@]12CCCN3CCc4c(n(c5ccccc45)[C@@](O)(C(=O)OC)C1)[C@@H]32 | inactive | inactive | inactive | inactive | – | – | inactive | inactive | – | –
CCc1cccc2c3c([nH]c12)C(CC)(CC(=O)O)OCC3 (stereo not given) | inactive | inactive | inactive | inactive | inactive | inactive | inactive | – | inactive | –
CC/C=C\C/C=C\C/C=C\CCCCCCCC(=O)O | inactive | inactive | inactive | inactive | inactive | inactive | inactive | – | inactive | –
CCC(=O)O[C@H]1[C@H](O[C@@H]2[C@@H](C)[C@H](O[C@H]3C[C@@](C)(OC)[C@@H](O)[C@H](C)O3)[C@@H](C)C(=O)O[C@H](CC)[C@@](C)(O)[C@H](O)[C@@H](C)C(=O)[C@H](C)C[C@@]2(C)O)O[C@H](C)C[C@@H]1N(C)C | inactive | inactive | inactive | inactive | – | – | inactive | – | – | –
COc1ccc(C(=O)c2ccccc2O)c(O)c1 | inactive | inactive | inactive | inactive | inactive | – | inactive | inactive | inactive | –
CCCCCCCCCCC(CO)CCCCCCCC (stereo not given) | inactive | inactive | inactive | inactive | inactive | inactive | inactive | – | inactive | –
C[N+](C)(C)CCO | inactive | inactive | inactive | inactive | inactive | inactive | inactive | – | inactive | –
COC(=O)CC(=O)OC | inactive | inactive | inactive | inactive | inactive | inactive | inactive | – | inactive | –
CCCCCCC(C)O (stereo not given) | inactive | inactive | inactive | inactive | – | – | inactive | – | – | –
